The sequences below were run against PRRX1 (Homo sapiens, UniProt P54821 80-166) (assay: PBM; 200 nM protein, PBS). Details: dsDNA, one strand shown.
PRRX1, sequence (P54821 80-166): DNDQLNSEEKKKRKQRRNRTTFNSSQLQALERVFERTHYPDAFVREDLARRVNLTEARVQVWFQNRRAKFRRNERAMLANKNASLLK
For ACAATTCT, the binding signal was 10.5 upbm affinity estimate (log intensity, higher = more binding, comparable within an allelic series). In the case of ATTGAATG, the binding signal is reported as 11.6 upbm affinity estimate (log intensity, higher = more binding, comparable within an allelic series). AAATACGA was tested, and the binding signal was 11 upbm affinity estimate (log intensity, higher = more binding, comparable within an allelic series). For ATACCTAA, the binding signal was 11.2 upbm affinity estimate (log intensity, higher = more binding, comparable within an allelic series). For TACATCAA, the binding signal was 11.1 upbm affinity estimate (log intensity, higher = more binding, comparable within an allelic series). For AAATATTC, the binding signal was 11.3 upbm affinity estimate (log intensity, higher = more binding, comparable within an allelic series). For TGATGAAA, the binding signal was 11.1 upbm affinity estimate (log intensity, higher = more binding, comparable within an allelic series). With AATGTAAC the binding signal was 11.3 upbm affinity estimate (log intensity, higher = more binding, comparable within an allelic series). For AATATCAA, the binding signal was 11.7 upbm affinity estimate (log intensity, higher = more binding, comparable within an allelic series). For GGCTATAA, the binding signal was 11.4 upbm affinity estimate (log intensity, higher = more binding, comparable within an allelic series). With AAAAGAAT the binding signal was 11 upbm affinity estimate (log intensity, higher = more binding, comparable within an allelic series). For AATCAGCA, the binding signal was 12 upbm affinity estimate (log intensity, higher = more binding, comparable within an allelic series).

What follows are sequences tested against HOXB6 (Homo sapiens, UniProt P17509 132-218) (assay: PBM; 200 nM protein, PBS). Details: dsDNA, one strand shown.
HOXB6, sequence (P17509 132-218): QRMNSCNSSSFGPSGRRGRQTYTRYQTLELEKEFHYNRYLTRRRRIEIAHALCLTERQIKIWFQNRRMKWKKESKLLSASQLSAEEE
ACAAATTG was tested, and the binding signal was 10.4 upbm affinity estimate (log intensity, higher = more binding, comparable within an allelic series). With GGTTAATA the binding signal was 10.9 upbm affinity estimate (log intensity, higher = more binding, comparable within an allelic series). For AGTATCTA, the binding signal was 10.2 upbm affinity estimate (log intensity, higher = more binding, comparable within an allelic series). ATATACGA was tested, and the binding signal was 9.93 upbm affinity estimate (log intensity, higher = more binding, comparable within an allelic series). For ATTTTTTA, the binding signal was 10.4 upbm affinity estimate (log intensity, higher = more binding, comparable within an allelic series). In the case of GCATAGTA, the binding signal is reported as 9.78 upbm affinity estimate (log intensity, higher = more binding, comparable within an allelic series). With AATGTACA the binding signal was 10.3 upbm affinity estimate (log intensity, higher = more binding, comparable within an allelic series). With TGTAAACA the binding signal was 10 upbm affinity estimate (log intensity, higher = more binding, comparable within an allelic series). For ATGTAATC, the binding signal was 10.5 upbm affinity estimate (log intensity, higher = more binding, comparable within an allelic series). ATAATGTG was tested, and the binding signal was 11.1 upbm affinity estimate (log intensity, higher = more binding, comparable within an allelic series). For CTATTTTA, the binding signal was 10.5 upbm affinity estimate (log intensity, higher = more binding, comparable within an allelic series). For CATTATGA, the binding signal was 11 upbm affinity estimate (log intensity, higher = more binding, comparable within an allelic series). TACTACGA was tested, and the binding signal was 10.1 upbm affinity estimate (log intensity, higher = more binding, comparable within an allelic series). For AAATAAAC, the binding signal was 10.5 upbm affinity estimate (log intensity, higher = more binding, comparable within an allelic series). For ACATATCT, the binding signal was 10 upbm affinity estimate (log intensity, higher = more binding, comparable within an allelic series). With ATCATAAT the binding signal was 11.2 upbm affinity estimate (log intensity, higher = more binding, comparable within an allelic series). AAGATTTA was tested, and the binding signal was 10 upbm affinity estimate (log intensity, higher = more binding, comparable within an allelic series). ATTAGCGC was tested, and the binding signal was 10.6 upbm affinity estimate (log intensity, higher = more binding, comparable within an allelic series).

Reference: publication PMC11006913
